Assay results as given in PubChem BioAssay (NCATS).
Records with an inconclusive call do not appear. Calls of active or inactive are those of the source. The call rests on the fitted dose curve; in most records, active means well fitted inhibition curve with a large enough effect; inconclusive means small, poorly fitted or top-dose-only effect; inactive means flat fitted curve, though single readings scatter.

Legend:
Experiment in all cases: qHTS profiling for inhibitors of Plasmodium falciparum proliferation (AID 504749); further: nearly all actives have a fitted effect of over 60% in size
Details in all cases: P. falciparum in erythrocytes, SYBR Green DNA, 72 h; series mostly up to 28.7 µM
CP247 = tested on: CP247
In short: (§1)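 P. falciparum-infected erythrocytes (0.3% parasitemia, 2.5% hematocrit) incubated with compound 72 h at 37 C, 5% CO2. Parasite DNA detected by SYBR Green after lysis, overnight at room temperature; normalised to 0.29 uM artemisinin and DMSO.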

CP250 = tested on: CP250
In short: as §1

CP252 = tested on: CP252
In short: as §1

CP256 = tested on: CP256
In short: as §1

CP260 = tested on: CP260
In short: as §1

CP262 = tested on: CP262
In short: as §1

CP265 = tested on: CP265
In short: as §1

CP266 = tested on: CP266
In short: as §1

CP268 = tested on: CP268
In short: as §1

CP269 = tested on: CP269
In short: as §1

Measured: Potency

Nc1ccc(S(=O)(=O)Nc2nccs2)cc1
inactive: all assays above

CC(=O)CCC(=O)O
inactive: all assays above

NCCNCCNCCN
inactive: all assays above

O=C(O)c1ccccn1
inactive: all assays above

O=C(Oc1ccccc1C(=O)O)c1ccccc1O
inactive: all assays above

Cc1ccc(C(C)C)cc2c(C)ccc1-2
inactive: all assays above

CC1(C)[C@@H]2CC[C@@]1(C)C(=O)C2
inactive: all assays above

CCOC(=O)c1ccc(O)cc1
inactive: all assays above

O=C(O)CC(O)C(=O)O (centres undefined)
inactive: all assays above

CCOC(=O)[C@H](CCc1ccccc1)N[C@@H](C)C(=O)N1C(=O)N(C)C[C@H]1C(=O)O
inactive: all assays above

CCCCCCCCCCCCCCCCCCOCC(O)CO (centres undefined)
inactive: all assays above

CCCCC(CC)COC(=O)c1ccccc1O (centres undefined)
inactive: all assays above

NCCNCCNCCNCCN
inactive: all assays above

Cc1cc2c(cc1S(N)(=O)=O)S(=O)(=O)CCC2
inactive: all assays above

C[C@](N)(Cc1ccc(O)cc1)C(=O)O
inactive: all assays above

CCCn1cnc2c1c(=O)n(CCCCC(C)=O)c(=O)n2C
not listed: CP269
inactive: all other assays above

Cc1cc(CC(=O)O)n(C)c1C(=O)c1ccc(Cl)cc1
inactive: all assays above

Cc1ncc(COP(=O)(O)O)c(C=O)c1O
inactive: all assays above

CCCCCCCCCCCCCCCC(=O)NCCO
inactive: all assays above

O=C(O)c1ccccc1-c1ccc(C(F)(F)F)cc1
inactive: all assays above

Cc1cc(O)cc2c1O[C@](C)(CCC[C@H](C)CCC[C@H](C)CCCC(C)C)CC2
inactive: all assays above

[O-][n+]1cccc(CO)c1
inactive: all assays above

CC(=O)Oc1ccc(C2(c3ccc(OC(C)=O)cc3)C(=O)Nc3ccccc32)cc1
inactive: all assays above

C=Cc1c(C)c2cc3[nH]c(cc4nc(cc5nc(cc1[nH]2)C(C)=C5CCC(=O)O)C(CCC(=O)O)=C4C)c(C)c3C=C
inactive: all assays above

CC(=O)c1ccc2c(c1)N(CCCN(C)C)c1ccccc1S2
inactive: all assays above

O=C1O[C@H]([C@@H](O)CO)C(O)=C1O
inactive: all assays above

C[C@@H]1CN(c2c(F)c(F)c3c(=O)c(C(=O)O)cn(C4CC4)c3c2F)C[C@H](C)N1
inactive: all assays above

Nc1ncnc2c1ncn2[C@@H]1O[C@H](CO)[C@@H](O)[C@H]1O
inactive: all assays above

Cc1cccc(Nc2cc(Cl)nc(SCC(=O)O)n2)c1C
inactive: all assays above

O=C1c2c(O)cccc2Cc2cccc(O)c21
inactive: all assays above

NC(=O)NC(=O)Cc1ccccc1
inactive: all assays above

Oc1cn2c(n1)Nc1ccc(Cl)c(Cl)c1C2
inactive: all assays above

O=C(O)CN1C(=O)c2cccc3cccc(c23)C1=O
inactive: all assays above

CC1=C(/C=C/C(C)=C/C=C/C(C)=C/C(=O)O)C(C)(C)CCC1
inactive: all assays above

CC1(C)CO[C@@H](CC(=O)O)CN1
inactive: all assays above

COc1cc2[nH]c(=O)[nH]c(=O)c2cc1OC
inactive: all assays above

O=c1[nH]c(=O)c2[nH]c(=O)[nH]c2[nH]1
inactive: all assays above

CC(O)COc1ccccc1 (centres undefined)
inactive: all assays above

CCCCOC(=O)c1ccc(O)cc1
inactive: all assays above

CCC(=O)Nc1ccc(O)cc1
inactive: all assays above

O=c1cc[nH]c(=S)[nH]1
inactive: all assays above

CCCCCCCCCCCCOS(=O)(=O)O
inactive: all assays above

NCC(=O)CCC(=O)O
inactive: all assays above

O=Cc1ccccc1C=O
inactive: all assays above

COc1ccc(S(=O)(=O)Nc2nnc(CC(C)C)s2)cc1
inactive: all assays above

CC(=O)Nc1ccc(/C=N/NC(N)=S)cc1
inactive: all assays above

CCCCOc1cc(C(=O)OCCN(CC)CC)ccc1N
inactive: all assays above

O=c1cc(CO)occ1O
inactive: all assays above
